Key:
[1] = molecular target: T1, Aspartate--tRNA(Asp/Asn) ligase (Mycobacterium tuberculosis (strain ATCC 25618 / H37Rv)) (UniProt P9WFW3); test: Assay for Asp RNA synthetase-1 from Mycobacterium tuberculosis; format: functional; design: scale not given: direction of the effect not stated beside the values; settings: 30 µM; also: in the data most compounds retested in dose-response had high values
T1 sequence (whole entry): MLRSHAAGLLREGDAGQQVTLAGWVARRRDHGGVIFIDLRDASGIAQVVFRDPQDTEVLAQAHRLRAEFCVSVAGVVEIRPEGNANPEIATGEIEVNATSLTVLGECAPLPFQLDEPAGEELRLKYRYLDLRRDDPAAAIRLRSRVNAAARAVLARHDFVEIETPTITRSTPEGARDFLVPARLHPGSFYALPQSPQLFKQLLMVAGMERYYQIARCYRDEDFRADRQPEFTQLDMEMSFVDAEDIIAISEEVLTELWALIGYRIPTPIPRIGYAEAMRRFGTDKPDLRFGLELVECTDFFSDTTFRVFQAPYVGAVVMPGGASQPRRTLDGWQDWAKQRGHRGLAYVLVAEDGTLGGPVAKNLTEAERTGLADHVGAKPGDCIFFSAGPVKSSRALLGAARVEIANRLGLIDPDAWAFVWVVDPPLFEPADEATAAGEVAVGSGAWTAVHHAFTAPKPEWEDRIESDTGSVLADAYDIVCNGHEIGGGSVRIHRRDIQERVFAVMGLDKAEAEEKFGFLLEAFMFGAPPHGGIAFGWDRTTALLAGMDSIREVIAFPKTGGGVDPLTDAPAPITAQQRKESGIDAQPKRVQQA

[2] = molecular target: Shiga toxin 2 (Escherichia coli O157:H7) (UniProt P09385+P09386); test: E. coli 0.157:H7 Shiga Toxin SOP - stx2 screening assay; format: functional; design: scale not given: direction of the effect not stated beside the values; settings: 30 µM

Row | SMILES | Percent Effect [1] [%] | Percent Effect [2] [%]
1 | CC(c1nc(C2CC2)no1)N1CCN(Cc2cccc(C#N)c2)CC1 (configuration not stated) | -3.08 | 9.24
2 | Cc1ccccc1CN1CCC(NCC2CNc3ccnn3C2)CC1 (configuration not stated) | 0.127 | -38.1
3 | CO[C@H]1CO[C@@]2(CCCN(C(=O)C3=CCCCC3)C2)C1 | 8.41 | -11.8
4 | CCc1sc(-c2nnc(CNCCn3cc(C)cn3)o2)cc1C | 2.52 | -107
5 | O=C(NCCC1=CCCCC1)NCc1nnc2n1CCC2 | 2.5 | 24.3
6 | COCC(C)N(C)C(=O)c1nc(S(C)(=O)=O)n2ccccc12 (configuration not stated) | -0.433 | -13.2
7 | CC(C)N(C)CC(=O)N1CCCC(c2ccc(C(=O)O)cc2)C1 (configuration not stated) | -4.14 | 18.4
8 | Cc1ccccc1C1CCCN1C(=O)CN1CC2(CCNCC2)OC1=O (configuration not stated) | 3.25 | 2.84
9 | Cc1cc(C)c(CNC(=O)N2CCCC2c2ccccc2)c(=O)[nH]1 (configuration not stated) | -3.97 | -21.1
10 | O=C(Nc1cccnc1)[C@H]1C[C@@H]2CN(C(=O)NC3CCCC3)C[C@H]1O2 | 2.61 | -2.93
11 | CCN1CC2(CC1=O)CN(Cc1cnn(C)c1)CCN(C(=O)C(C)C)C2 (configuration not stated) | -1.53 | -10.1
12 | Cn1ccc(C(=O)N2CCN(c3cc(C#N)ccn3)CC2)cc1=O | 3.75 | 1.09
13 | Cc1nc2cc(C3CCN(Cc4cccc(F)c4F)C3)nn2c(O)c1C (configuration not stated) | 2.37 | -139
14 | CC(C)N1CCOCC2(CN(Cc3nccs3)CCO2)C1 (configuration not stated) | 2.14 | -11.3
15 | NC(=O)C(CNC(=O)COCC(F)(F)F)Cc1ccc(F)cc1 (configuration not stated) | 0.689 | 4.66
16 | CC(C(=O)NCc1ccc(N2CCNC(=O)C2)cc1)n1cncn1 (configuration not stated) | 3.94 | -118

From ChEMBL document CHEMBL3988442, “University of Dundee, Small-Polar-MMV Screening Library” (2021)
